# Laboratory results: PubChem BioAssay AID1637 (Sanford-Burnham Center for Chemical Genomics, 2009)
# Out of some 3,700 compounds screened, fewer than 10 were called active. These entries were drawn from the full list. Values without a mark were called inactive. The rule behind the calls is not given here.
# Experiment: NMR binding screen, influenza A RNA promoter, Kd (AID 1637)
# Details: NMR binding to influenza A RNA promoter
row,Compound,Kd
1,CC(=O)c1cccc(N=C2NC(=O)CS2)c1,> 4 mM
2,CS(=O)(=O)NC1CCN(Cc2ccccc2)CC1,> 4 mM
3,Cc1nc2ccccc2c(=O)[nH]1,> 4 mM
4,COc1ccc(-c2coc3c(OC)c(OC)cc(OC)c3c2=O)cc1,> 4 mM
5,Nc1ccc(-n2cccn2)cc1,> 4 mM
6,CCn1nnc(NC(=O)c2ccccc2Br)n1,> 4 mM
7,Cc1ccccc1NC(=O)CC1NCCNC1=O (stereo not drawn),> 4 mM
8,CCCC(=O)N1CCSCC1,> 4 mM
9,O=c1[nH]c(O)c(C=NCc2cccs2)c(=O)[nH]1,> 4 mM
10,Cc1c(/C=N\n2cnnc2)c2ccccc2n1C,> 4 mM
11,O=C1NC(=S)S/C1=C/c1ccncc1,> 4 mM
12,Cn1c(O)c(/C=C2\C=CC=N2)c(=O)[nH]c1=O,> 4 mM
13,COC(=O)c1nc(-c2ccccc2)oc1N(C)C,> 4 mM
14,Cc1cc(C)n(S(=O)(=O)c2cc(C)c(C)cc2C)n1,> 4 mM
15,O=C(Nc1cccc2cccnc12)c1cccnc1,> 4 mM
16,Nc1ncnc(NCc2cccnc2)c1[N+](=O)[O-],> 4 mM
17,O=C(NN1CCOCC1)c1ccccc1F,> 4 mM
18,NCc1c[nH]c2ccccc12,> 4 mM
19,Cc1occc1C(=O)NCc1ccccn1,> 4 mM
20,NC(=O)NC1C=CS(=O)(=O)C1 (stereo not drawn),> 4 mM
21,CC1(C)CC2(C)N(N)C(=O)CN2C(=S)N1 (stereo not drawn),> 4 mM
22,Nc1cc(=O)[nH]c(=S)n1-c1ccc(F)cc1,> 4 mM
23,CNC(=O)c1cc(C)c(-c2ccccc2)s1,> 4 mM
24,CCc1ccccc1NC(=O)c1cnccn1,> 4 mM
25,O=C(CNC(=O)c1ccc(F)cc1)NC1=NCCS1,> 4 mM
26,CCCN1CCC(N2CCC(O)CC2)CC1,> 4 mM

row,Compound,Kd
1,O=C1NC(=O)/C(=C\c2ccncc2)S1,> 4 mM
2,CSc1ccc(C(=S)N2CCN(C)CC2)cc1,> 4 mM
3,CC(=O)c1c(O)c(C)c(O)c2c1OC1=CC(=O)C(C(C)=O)C(=O)C12C (stereo not drawn),> 4 mM
4,COc1ccc(/C=C2/NC(=S)NC2=O)cc1,> 4 mM
5,O=C(c1ccncc1)c1ccc(Br)cc1,> 4 mM
6,O=C(O)C1NCCc2ccccc21 (stereo not drawn),> 4 mM
7,CC1SC(=NC(=O)c2ccncc2)NC1=O (stereo not drawn),> 4 mM
8,Cc1nnsc1C(=O)O,> 4 mM
9,Cc1nn(C)c(Cl)c1C(O)c1c(C)nn(C)c1Cl,> 4 mM
10,O=C1C2CC=CCC2C(=O)N1c1ccccc1O (stereo not drawn),> 4 mM
11,C=C1CCC2[C@](C)(CO)[C@H](O)CC[C@@]2(C)[C@@H]1C/C=C1/C(=O)OC[C@H]1O (stereo partly drawn),> 4 mM
12,CC(C)(C)NC(=O)CN1C(=O)c2ccccc2S1(=O)=O,> 4 mM
13,O=C(O)c1coc2c1C(=O)CCC2,> 4 mM
14,COc1ccc(NC2=NCC(C)S2)cc1 (stereo not drawn),> 4 mM
15,CCN1CCC(NC2CCC(O)CC2)CC1 (stereo not drawn),> 4 mM
16,Cc1cccc(N2C(=O)CCC2=O)n1,> 4 mM
17,NC(=S)NC(=O)CN1C(=O)c2ccccc2C1=O,> 4 mM
18,Cn1ccnc1C(O)c1ccccc1 (stereo not drawn),> 4 mM
19,NC(=O)CSc1ccc2nnc(-c3ccccc3)n2n1,> 4 mM
20,CCN1CCC(=NO)CC1,> 4 mM
21,CCN1CCn2c1nc(N1CCOCC1)nc2=O,> 4 mM
22,O=C(Nc1nccs1)c1ccc(=O)[nH]n1,> 4 mM
23,Cc1nc2[nH]onc2c2nccc(=O)c12,> 4 mM
24,CN1CCN(CC(=O)N2CCc3ccccc32)CC1,> 4 mM
25,NCc1csc(-c2ccccc2)n1,> 4 mM
26,O=C(O)CCCNC(=O)c1ccccc1C(=O)O,> 4 mM

row,Compound,Kd
1,CCN1CC2(C)CC[C@H](OC)[C@]34C2[C@H](O)C2(OCO[C@@]25C[C@H](OC)[C@H]2C[C@]3(O)C5[C@H]2O)C14,> 4 mM
2,COCCn1c(C)cc(O)cc1=O,> 4 mM
3,CC(=O)NC(NC(C)=O)c1ccccc1,> 4 mM
4,C=CCCCCCCCCCCCC(O)CC(O)CO (stereo not drawn) (tested in a mixture with another compound),> 4 mM
5,Nc1cc(=O)[nH]c(=O)n1Cc1ccco1,> 4 mM
6,CC(=O)Nc1ccc(S(=O)(=O)N(C)C)cc1,> 4 mM
7,CN(C)c1nc(N2CCOCC2)c2cnn(C)c2n1,> 4 mM
8,Nc1ncnc(Nc2ccccc2C(F)(F)F)n1,> 4 mM
9,O=c1[nH]cc(NCc2ccccc2)c(=O)[nH]1,> 4 mM
10,COc1cccc(/C=C/C(=O)O)c1C(C)C,> 4 mM
11,O=C1CSC(=O)N1CN1CCCC1,> 4 mM
12,CCc1cc2c(SCC(=O)O)ncnc2s1,> 4 mM
13,O=S(=O)(O)c1cc[n+]([O-])cc1,> 4 mM
14,Cn1nc(C(=O)N2CCCC2)c2ccccc2c1=O,> 4 mM
15,O=C1CSC(=Nc2ccccc2[N+](=O)[O-])N1,> 4 mM
16,COC(=O)Nc1nnc(-c2ccncc2)s1,> 4 mM
17,O=C(O)c1cccc2c1OCCCO2,> 4 mM
18,c1cc2n(c1)CCNC2c1ccncc1 (stereo not drawn),> 4 mM
19,Cc1c(O)c(O)cc2c1CC=C1[C@@]2(C)CC[C@@]2(C)C3C[C@](C)(C(=O)O)CC[C@]3(C)CC[C@]12C (stereo partly drawn),> 4 mM
20,COc1c(O)cc2c(c1O)[C@H]1O[C@H](CO)[C@@H](O)[C@H](O)[C@@H]1OC2=O,> 4 mM
21,CC(=O)N1CCN(S(=O)(=O)c2ccccc2)CC1,> 4 mM
22,OCc1cccc2c1OCCO2,> 4 mM
23,COC[C@]12CN(C=O)C3[C@@H]4[C@H](OC)C1[C@]3(C1CC3(O)C(OC)C(O)C4(OC(C)=O)C1C3OC(=O)c1ccccc1)[C@@H](OC)C[C@H]2O (stereo partly drawn),> 4 mM
24,Nc1ccc(-n2cccc2)cc1,> 4 mM
25,CCOC(=O)CNc1ncnc2c1nnn2CC,> 4 mM
26,O=C(CC1SC(=O)NC1=O)Nc1nccs1 (stereo not drawn),> 4 mM

row,Compound,Kd
1,CC1(C)Cc2nc(N3CCOCC3)c(C#N)cc2CO1,> 4 mM
2,Cc1cccc(CSc2nncc(=O)[nH]2)c1,> 4 mM
3,Cc1ccc(S(=O)(=O)CC(=O)N(C)C)cc1,> 4 mM
4,COCCOc1nc2ccccc2nc1C,> 4 mM
5,CC(C)(C)CC(=O)NNC(=O)c1cnccn1,> 4 mM
6,Nc1cccc(NC(=O)c2cccs2)c1,> 4 mM
7,CCCCN1C(=O)C2CC/C(=N/O)CC2C1=O (stereo not drawn),> 4 mM
8,CCOC(=O)c1c(C)[nH]c2ccc(O)cc12,> 4 mM
9,O=C(c1ccccc1)c1ccc(N2CCNCC2)cc1,> 4 mM
10,CC1=NN(c2ccc(C)cc2)C(=O)C1,> 4 mM
11,Nc1cc(=O)[nH]c(SCC(=O)Nc2nccs2)n1,> 4 mM
12,C[C@@H]1OC(O[C@H]2[C@H](OC(=O)[C@]34CCC(C)(C)CC3C3=CCC5[C@@]6(C)CC[C@H](OC7O[C@@H](C)[C@H](O[C@@H]8OC[C@@H](O)[C@H](O)[C@H]8O)[C@@H](O)[C@H]7O)C(C)(C)C6CC[C@@]5(C)[C@]3(C)CC4O)OC[C@H](O)[C@H]2O)[C@H](O)[C@H](O)[C@H]1O[C@@H]1O[C@H](CO)[C@@H](O)[C@H](O)[C@H]1O (stereo partly drawn),> 4 mM
13,Cc1csc(SCC(=O)N2CCCC2)n1,> 4 mM
14,Cc1cc(C)n(CCCC(=O)O)n1,> 4 mM
15,Cc1ccn(S(=O)(=O)c2ccc(F)cc2)n1,> 4 mM
16,O=C1c2cccnc2C(=O)N1Cc1ccc2c(c1)OCO2,> 4 mM
17,CS(=O)(=O)c1ccccc1C(=O)Nc1nccs1,> 4 mM
18,OC12C=CC(CC1)CC2,> 4 mM
19,CC1=NNC(=O)C1CCc1ccncc1 (stereo not drawn),> 4 mM
20,COc1cc2nc(N3CCNCC3)nc(N)c2cc1OC,0.078 mM (active)
21,Nc1nc(-c2ccc(O)cc2)cs1,> 4 mM
22,O=C(O)c1ccc2snnc2c1,> 4 mM
23,O=C(NC1=NCCS1)c1cccc(F)c1,> 4 mM
24,NC(=O)CSc1ccc(Br)cc1,> 4 mM
25,CN1CCC(N2CCOCC2)CC1,> 4 mM
26,Cn1c(=O)n(C)c2cc(C(N)=O)ccc21,> 4 mM

row,Compound,Kd
1,NCc1ccc(-c2ccccn2)s1,> 4 mM
2,Fc1ccc(-c2n[nH]c(=S)n2CC2CCCO2)cc1 (stereo not drawn),> 4 mM
3,NC(=S)CN1CCCC1=O,> 4 mM
4,S=c1[nH]nc(-c2cccnc2)n1Cc1ccccc1,> 4 mM
5,CC1=NN2C(=N)/C(=C\c3cccs3)C(=O)N=C2S1,> 4 mM
6,O=S1(=O)CCC2CC=CCC21 (stereo not drawn),> 4 mM
7,COc1cc(/C=C2/NC(=S)NC2=O)cc(Cl)c1O,> 4 mM
8,CSc1nc(=O)[nH]c2c1CCC2,> 4 mM
9,Nc1nonc1-c1nc2ccccc2[nH]1,> 4 mM
10,Cc1[nH]c2ccccc2c1C(=O)CSc1ncn[nH]1,> 4 mM
11,Cn1cnc2cc(NC(=O)c3ccco3)ccc21,> 4 mM
12,COc1ccc(/C=C2\SC(N)=NC2=O)cc1,> 4 mM
13,Cc1cc(CN2C(=O)c3ccccc3C2=O)on1,> 4 mM
14,NC(=O)c1ccc(NC(=O)C2CC2)cc1,> 4 mM
15,NC(=O)CC(=O)NC12CC3CC(CC(C3)C1)C2,> 4 mM
16,COc1cc(C)c(S(=O)(=O)N2CCN(C)CC2)cc1C,> 4 mM
17,Cc1c(N=Cc2ccco2)c(=O)n(-c2ccccc2)n1C,> 4 mM
18,CCN=Cc1c(O)n(-c2ccccc2C)c(=O)[nH]c1=O,> 4 mM
19,Cc1oc(-c2ccccc2)cc1C(=O)O,> 4 mM
20,O=C(CSc1ncn[nH]1)c1ccccc1,> 4 mM
21,O=C(NCc1cccs1)c1ccc2c(c1)OCCO2,> 4 mM
22,Cc1ccc(CN2C3=NC(=O)CN3c3ccccc32)cc1,> 4 mM
23,CN1C(=O)/C(=C/c2ccc(O)cc2O)SC1=S,> 4 mM
24,Cc1cc(C(=O)NCc2cccnc2)no1,> 4 mM
